# High-throughput results deposited in PubChem BioAssay by NMMLSC.
# RGS8-Gao: human RGS8-Galphao interaction regulation. multiplexed bead flow cytometry, RGS8-Galphao binding; actives lie on both sides. 220,000 compounds, 0.34% hits. response (percent of control binding), % at 10 µM; in the data active = response below about 60% or above about 140%; inactive = in between;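 also: Galphao activated as the GDP aluminium fluoride complex binding bead-coupled RGS8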
# Target sequence (P09471 whole entry, looked up): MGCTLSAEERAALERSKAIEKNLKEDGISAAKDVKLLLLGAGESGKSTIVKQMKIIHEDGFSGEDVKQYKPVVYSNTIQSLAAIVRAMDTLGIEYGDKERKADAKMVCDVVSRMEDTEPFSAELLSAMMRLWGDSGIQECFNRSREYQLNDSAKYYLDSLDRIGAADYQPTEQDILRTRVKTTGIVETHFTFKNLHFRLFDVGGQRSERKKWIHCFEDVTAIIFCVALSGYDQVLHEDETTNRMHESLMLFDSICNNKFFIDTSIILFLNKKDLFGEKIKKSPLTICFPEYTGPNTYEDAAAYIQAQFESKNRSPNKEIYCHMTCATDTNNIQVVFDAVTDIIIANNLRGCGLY
# RGS4-Gao reg: modulates binding of RGS4 to human Galphao; 220,000 compounds, 0.33% hits; AID 1415; binding response (% of control), % at 10 µM; Multiplexed bead flow cytometry; actives lie on both sides; in the data active = binding response below about 49% or above about 150%; inactive = in between;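 also: fluorescent Galphao activated with aluminum fluoride binding bead-coupled RGS4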
# GSH bead fluor: GSH bead compound fluorescence profile. GSH beads flow cytometry, compound fluorescence 488/530 nm; active compounds read high. fluorescence (KMESF) at 10 µM. 190,000 compounds, 0.25% hits; in the data active = fluorescence above about 89;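 also: glutathione beads carrying GST-tagged Bcl family fusion proteins plus one bare bead set; values are compound well signal with DMSO vehicle wells as background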
# Avidin bead fluor: compound fluoresces at 488/530 nm on avidin beads. compound fluorescence 488/530 nm, flow cytometry; active compounds read high. fluorescence (KMESF) at 10 µM. 220,000 compounds, 0.38% hits; in the data active = fluorescence above about 47
# RGS16-Gao: RGS16-Galphao interaction regulator (human). O15492+P09471. bead-based flow cytometry RGS16-Galphao binding, fluorescence; actives lie on both sides. binding response (% of control), % at 10 µM. 220,000 compounds, 0.38% hits;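 also: Galphao activated by GDP with aluminum fluoride before binding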
# Target sequence (O15492 whole entry, looked up): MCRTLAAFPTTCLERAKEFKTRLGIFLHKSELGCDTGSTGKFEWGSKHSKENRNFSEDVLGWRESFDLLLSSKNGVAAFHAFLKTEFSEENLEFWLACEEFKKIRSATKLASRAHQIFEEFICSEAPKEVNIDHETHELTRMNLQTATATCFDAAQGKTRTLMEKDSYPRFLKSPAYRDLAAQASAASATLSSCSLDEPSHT
# Target sequence (P09471 whole entry, looked up): as the sequence (P09471 whole entry, looked up) above
# RGS7-Gao reg: regulators of human RGS7-Galphao interaction; binding response (% of control), % at 10 µM; 220,000 compounds, 0.35% hits; Multiplexed bead flow cytometry, RGS7-Galphao binding; actives lie on both sides; P09471; in the data active = binding response below about 49% or above about 150%; inconclusive = no clear call, values can overlap the other calls; inactive = in between;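 also: fluorescent Galphao held in activated GDP-AlF4 state binding bead-coupled RGS7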
# RGS-Gao: regulators of human RGS4-Galphao interaction; shares compounds with RGS16-Gao; multiplexed bead flow cytometry, RGS–Galpha-o binding; RGS4–Galpha-o binding response, % at 10 µM; 1,600 compounds, 99% hits;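 also: fluorescently labeled Galpha-o bound to GDP with aluminium fluoride binding biotinylated RGS beads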
# Biotin-avidin: counter-screen: compounds disrupting biotin binding to avidin beads; inhibition, % at 10 µM; 1,700 tested, under 10 active; shares compounds with RGS16-Gao; streptavidin beads, fluorescein-biotin binding, flow cytometry;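 active = inhibition above 50%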;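 also: median green fluorescence of gated singlet beads compared with DMSO control wells; 0% = DMSO wells and 100% = complete loss of bead fluorescence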
# RGS8-Gao single: confirmation of regulators of human RGS8-Galphao interaction; shares compounds with RGS16-Gao; bead-based flow cytometry RGS8-Galphao binding, fluorescence; actives lie on both sides; binding response (% of control), % at 10 µM; 1,700 compounds, 3% hits; AID 1836; in the data active = binding response below about 72% or above about 130%; inactive = in between;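 also: Galphao activated as GDP AlF4 complex before binding bead RGS8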
# RGS7-Gao single: confirmation of regulators of human RGS7-Galphao interaction; shares compounds with RGS16-Gao; bead-based flow cytometry RGS7-Galphao binding; actives lie on both sides; response (percent of control binding), % at 10 µM; 1,700 compounds, 7.8% hits; AID 1837; in the data active = response below about 75% or above about 130%; inactive = in between;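 also: fluorescent Galphao activated with GDP and aluminum fluoride binding bead-coupled RGS7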
# RGS16-Gao single: confirmation of regulators of human RGS16-Galphao interaction; shares compounds with RGS16-Gao; bead-based flow cytometry, RGS16-Galphao binding; actives lie on both sides; response (% of control binding), % at 10 µM; 1,700 compounds, 4% hits; AID 1838; in the data active = response below about 74% or above about 130%; inactive = in between;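 also: Galphao activated as the GDP aluminium fluoride complex binding bead-coupled RGS16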
# RGS4-Gao confirm: RGS4-Galphao interaction regulation, single point confirmation; shares compounds with RGS16-Gao; RGS4-Galphao binding, multiplexed bead flow cytometry; actives lie on both sides; binding response (% of control), % at 10 µM; 1,700 compounds, 4% hits; AID 1840; in the data active = binding response below about 74% or above about 130%; inactive = in between
# RGS19-Gao single: RGS19-Galphao interaction regulation, single point confirmation | shares compounds with RGS16-Gao | bead-based flow cytometry RGS19-Galphao binding; actives lie on both sides | response (percent of control binding), % at 10 µM | 1,700 compounds, 5% hits; in the data active = response below about 50% or above about 160%; inactive = in between;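 also: 100% = no compound control and 0% = blank background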
# * hit, by the source's call; i = inactive; ? = inconclusive; · = no result shown; [ ] = another dose, or the depositor's remark. This is a sample that favours compounds with a hit; in the whole collection about 1.2% have one here. Unless noted, no rule for the calls is given here.
SMILES,RGS8-Gao,RGS4-Gao reg,GSH bead fluor,Avidin bead fluor,RGS16-Gao,RGS7-Gao reg,Biotin-avidin,RGS8-Gao single,RGS7-Gao single,RGS16-Gao single,RGS4-Gao confirm,RGS19-Gao single,others
C/C(=N/NC(=O)c1ccc(C)nc1)c1ccc2c(c1)CCCC2,104,102,13,8,110,101,·,·,·,·,·,·,
O=C(COC(=O)Cc1ccc(Br)cc1)NC1CCCCCC1,102,100,13,9,103,?,·,·,·,·,·,·,
S=C(Nc1ccc2c(c1)OCCO2)Nc1ccc2c(c1)OCO2,97,90,27,9,99,93,·,·,·,·,·,·,
O=C(NCc1ccc2c(c1)OCO2)c1ccc2c(c1)OCO2,100,105,·,23,105,?,·,·,·,·,·,·,
COc1cc(C(=O)N2CCc3ccccc32)ccc1OCc1c(C)noc1C,99,100,·,·,101,?,·,·,·,·,·,·,
COc1ccc(/C(O)=C2\C(=O)C(=O)N(Cc3ccco3)C2c2cc(OC)ccc2OC)cc1 (configuration not stated),24*,31*,11,6,21*,26*,-1,100,102,101,100,94,
O=C(COc1ccccc1C(=O)N/N=C\c1ccc(O)c(O)c1)N/N=C/c1ccc(O)c(O)c1,37*,17*,4,4,16*,14*,-4,61*,21*,60*,54*,53,
Nc1nc(-c2ccccc2)[nH]c(=O)c1N,138,116,9,6,241,114,1,100,98,99,99,87,
CCc1ccc(S(=O)(=O)/N=C2/C=C(Sc3ncn[nH]3)C(=O)c3ccccc32)cc1,63,92,21,7,24*,84,·,·,·,·,·,·,RGS-Gao=92*
COc1ccc(C(=O)CN2C(=O)c3ccccc3C2=O)cc1,100,92,·,6,94,?,·,·,·,·,·,·,
COc1ccc(C(=O)NCc2ccc3[nH]c(C)cc3c2)cc1OC,100,99,11,22,105,99,·,·,·,·,·,·,
Cn1ncc(Cl)c1C(=O)NC1C2CC3CC(C2)CC1C3 (configuration not stated),101,97,11,20,108,98,·,·,·,·,·,·,
Cc1ccc(-c2nn[nH]n2)cc1Cl,102,112,·,8,104,?,·,·,·,·,·,·,
Cc1ccnc2nc(C(=O)NC3=NCCS3)nn12,105,107,11,26,110,104,·,·,·,·,·,·,
CCOc1ccc(N(C(=O)C2CCCO2)C2C=CS(=O)(=O)C2)cc1 (configuration not stated),106,102,15,11,110,102,·,·,·,·,·,·,
CC(=O)N(c1ccc(C)cc1)S(=O)(=O)c1ccc(Cl)cc1,102,102,16,10,105,?,·,·,·,·,·,·,
Nc1cccc(CCc2nc3cc4ccccc4cc3[nH]2)c1,70,89,8,6,8.6*,83,-1,98,93,94,97,108,RGS-Gao=89*
CC1(C)CCC(C)(C)NC(=S)N1,80,99,17,9,15*,98,-1,86,71*,84,82,84,RGS-Gao=99*
COc1cccc(Nc2nnc(SCN3C(=O)c4ccccc4C3=O)s2)c1,153*[activator],122,13,12,551,130,1,103,101,100,102,106,RGS-Gao=122*
CCOC(=O)Cc1csc(NC(=O)C(NC(=O)C2CCCCC2)C(C)C)n1 (configuration not stated),98,95,13,10,95,96,·,·,·,·,·,·,
CCOC(=O)C(=O)Nc1ccccc1C(=O)OC,101,98,23,12,108,94,·,·,·,·,·,·,
COCCN1C(=O)c2ccccc2C(C(=O)NCCCN2CCCC2)C1c1c[nH]c2ccccc12 (configuration not stated),42*,38*,21,15,32,34*,1,105,94,101,99,93,
Cc1nc(NC(=O)CN2CCC(O)(c3ccc(F)cc3)CC2)sc1C,97,93,·,7,95,?,·,·,·,·,·,·,
CC(C)CNC(=O)c1ccccc1SCC(=O)NC12CC3CC(CC(C3)C1)C2,68,78,15,2,23*,79,0,98,109,105,104,137,RGS-Gao=78*
CCOC(=O)c1c(C)n(C)c2ccc(O)c(CN3CCN(C)CC3)c12,150*[activator],131,47,3,345,121,3,94,102,96,98,95,RGS-Gao=131*
SMILES,RGS8-Gao,RGS4-Gao reg,GSH bead fluor,Avidin bead fluor,RGS16-Gao,RGS7-Gao reg,Biotin-avidin,RGS8-Gao single,RGS7-Gao single,RGS16-Gao single,RGS4-Gao confirm,RGS19-Gao single,others
Cc1onc(-c2ccccc2Cl)c1C(=O)Nc1nn[nH]n1,53*,47*,5,2,-3,52,0,108,109,110,104,113,
O=C(Nc1ccccc1[N+](=O)[O-])C1(c2ccccc2)CCOCC1,97,141,23,202*,110,334*[activator],2,98,91,95,96,89,RGS-Gao=141*
O=C1CN(C(=O)c2ccccc2F)c2ccccc2N1,99,100,20,23,103,101,·,·,·,·,·,·,
Cn1c(CSCc2ccc(Cl)cc2)nnc1SCC(=O)Nc1nc2ccccc2s1,·,·,39,·,·,·,-1,98,101,99,102,103,
CCNc1nnc(CCn2nc(C)c(Br)c2C)s1,104,104,17,10,104,107,·,·,·,·,·,·,
CCN(CC)S(=O)(=O)c1cccc(-c2nnc(SCCOc3ccccc3C)o2)c1,·,177*[activator],33,·,211*[activator],153*[activator],1,101,104,102,103,109,
CC(=O)NC1C2CN3CCN(C2)CC1(Cc1ccccc1)C3 (configuration not stated),102,98,22,11,101,100,·,·,·,·,·,·,
COc1ccc(NC(=O)Cn2nnc(-c3ccc(CN4CCOCC4)cc3)n2)c(OC)c1,145*[activator],149,13,6,170,129,-4,105,106,106,105,98,RGS-Gao=149*
